Reference: PubChem BioAssay (NCATS)
Records with an inconclusive call do not appear. A call without a number means that no potency is given here. The source made the active and inactive calls. Calls come from the whole dose curve; as a rule, active = well fitted curve in the direction sought with a large enough effect; inconclusive = small, poorly fitted or top-dose-only effect, or another doubt; inactive = no such curve, though single readings can be large; an effect the other way counts as inactive or inconclusive.

Experiments:
[1] = qHTS for Inhibitors of ATXN expression: Validation of Cytotoxic Assay (AID 588349)
Outline: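 Cytotoxicity counter-screen: HEK293 cells exposed to compound titrations, 72 hr, 37 degrees C. Read-out is intracellular ATP (CellTiter Glo luminescence) as a viability measure.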

[2] = qHTS for Inhibitors of ATXN expression: Validation (AID 588378); note: nearly all actives have a fitted effect of over 75% in size
Outline: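 Validation of ATXN2 expression inhibitors uses a cell-based luciferase fusion reporter in HEK293 cells, with 24 h compound exposure and paired viability (fluorescence) and reporter (luminescence) end-point reads.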
Potency is the fitted concentration of half-maximal effect.

| Structure (SMILES) | Potency [1] | Potency [2] |
| --- | --- | --- |
| CNC1(C)C2CCC(C2)C1(C)C (centres undefined) | inactive | inactive |
| CCN(CC)CCNC(=O)c1cc(S(C)(=O)=O)ccc1OC | inactive | inactive |
| CC(C)NNC(=O)c1ccncc1 | inactive | inactive |
| C=CCc1ccccc1OCC(O)CNC(C)C (centres undefined) | inactive |  |
| CC(N=C(NC#N)Nc1ccncc1)C(C)(C)C (centres undefined) | inactive | inactive |
| CC(=O)OCC1=C(C(=O)O)N2C(=O)[C@@H](NC(=O)Cc3cccs3)[C@H]2SC1 | inactive | inactive |
| CCn1ccnc1CC1COc2ccccc2O1 (centres undefined) | inactive | inactive |
| NCCCNCCSP(=O)(O)O | inactive | inactive |
| CN(C)C/C=C(/c1ccc(Br)cc1)c1cccnc1 | inactive |  |
| C[N+](C)(C)CCOC(=O)CCC(=O)OCC[N+](C)(C)C | inactive | inactive |
| Cc1ccc(Cl)c(Nc2ccccc2C(=O)O)c1Cl | inactive | inactive |
| C[C@]12CC[C@@H]3c4ccc(O)cc4C[C@@H](CCCCCCCCCS(=O)CCCC(F)(F)C(F)(F)F)[C@H]3[C@@H]1CC[C@@H]2O (some centres undefined) | inactive | inactive |
| CSc1ccc(C(=O)c2[nH]c(=O)[nH]c2C)cc1 | inactive | inactive |
| C[N+](C)(C)CCOC(N)=O | inactive | inactive |
| CCN(CC)CC(=O)Nc1c(C)cccc1C | inactive | inactive |
| COC(=O)C1=C(C)NC(C)=C(C(=O)OCCN(C)Cc2ccccc2)C1c1cccc([N+](=O)[O-])c1 (centres undefined) | 20 µM (active) | 35.5 µM (active) |
| CN(C)CCOC(=O)COc1ccc(Cl)cc1 | inactive | inactive |
| CCN1CCc2nc(N)oc2CC1 | inactive | inactive |
